An excerpt weighted towards active compounds, which were near 2.4% of everything screened.
Cruzain inh noDet: cruzain (T. cruzi) inhibition without detergent. P25779. purified cruzain, Z-FR-AMC fluorescence, no detergent. Potency, µM, most hits filed as inhibitors. 2.3% of 200,000 active. AID 1476; also: nearly all actives have a fitted effect of over 40% in size
Target sequence (P25779 123-467 limits assumed): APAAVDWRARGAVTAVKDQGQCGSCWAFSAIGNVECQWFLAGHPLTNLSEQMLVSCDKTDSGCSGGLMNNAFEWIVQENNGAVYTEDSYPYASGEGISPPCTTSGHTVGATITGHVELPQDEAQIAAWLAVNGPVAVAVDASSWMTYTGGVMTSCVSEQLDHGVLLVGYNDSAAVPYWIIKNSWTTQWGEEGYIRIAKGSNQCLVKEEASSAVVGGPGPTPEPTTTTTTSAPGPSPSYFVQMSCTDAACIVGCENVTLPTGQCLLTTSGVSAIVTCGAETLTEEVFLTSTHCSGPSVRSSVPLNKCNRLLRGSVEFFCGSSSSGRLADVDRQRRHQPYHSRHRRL
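Detergent-free condition (0.00005% Triton X-100) in acetate buffer pH 5.5 with DTT. 1.5 nM enzyme and compound were pre-mixed 15 min, then 2 uM Z-FR-AMC substrate added; reaction progress from fluorescence change between first and third reads (60 s).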
Cruzain inh Det: blocks cruzain activity in presence of Triton detergent | Potency, µM, most hits filed as inhibitors | purified cruzain, Z-FR-AMC fluorescence, 0.01% Triton | 0.43% of 200,000 active | AID 1478; also: nearly all actives have a fitted effect of over 40% in size
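Read-out: AMC fluorescence (360 nm excitation, 450 nm emission), four reads over 2 min, first-to-third difference used. Conditions: cruzain 1.5 nM, Z-FR-AMC 2 uM, pH 5.5 acetate, 5 mM DTT, 0.01% Triton X-100.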
Each line names hits and unclear results; the compound was inactive in the other large screens. Calls follow the shape of the dose curve; as a rule, active = well fitted curve in the direction sought with a large enough effect; inconclusive = small, poorly fitted or top-dose-only effect, or another doubt; inactive = no such curve, though single readings can be large; an effect the other way counts as inactive or inconclusive.

Cc1ccc(-c2csc(NC(=O)CSc3nnc4c(n3)[nH]c3ccccc34)n2)cc1	Cruzain inh noDet 16µM
CCCCCSc1nnc2c(n1)OC(c1cccn1C)N(C(C)=O)c1ccccc1-2 (configuration not stated)	none
COc1cccc(-c2nn(-c3ccccc3)cc2/C=C\C(=O)c2cccs2)c1	Cruzain inh noDet 13µM
Cc1ccc(NC(=O)c2nccnc2C(=O)O)cc1C	none
CCN(CC)c1ccc(/C=N/Nc2nc3ccccc3[nH]2)cc1	Cruzain inh noDet inconclusive
O=C(c1ccc(S(=O)(=O)N2CCCCC2)cc1)c1nnc(-c2ccc(Cl)cc2)o1	none
CCOC(=O)c1sc(NC(=O)CSc2nnnn2-c2ccc(C)cc2)c(C(=O)OCC)c1C	none
COc1ccc(/C=C/C(=O)Nc2cc(C)nn2-c2nc3ccccc3n2Cc2cccc([N+](=O)[O-])c2)cc1	Cruzain inh noDet 7.94µM
O=C(CCc1ccc(S(=O)(=O)N2CCCCC2)cc1)c1nnc(-c2ccccc2)o1	Cruzain inh noDet 25µM
CC(=O)c1ccc(NC(=O)c2ccc3c(c2)N(Cc2cccc(Cl)c2)C(=O)c2ccccc2S3(=O)=O)cc1	Cruzain inh noDet 10µM
Cc1ccccc1-n1cnnc1SCC(=O)N1CCN(c2ccccc2)CC1	none
Cc1ccc2oc(-c3cccc(NC(=O)/C=C/c4cccc([N+](=O)[O-])c4)c3C)nc2c1	Cruzain inh noDet 16µM
O=C1CC(c2ccccc2)n2nc(NC(=O)c3cccs3)nc2N1 (configuration not stated)	none
O=C(CCSc1ccc(F)cc1)Nc1ccc(-n2cnnn2)cc1	none
Cn1c(SCC(=O)Nc2ccc3c(c2)oc2ccccc23)nnc1-c1ccccc1	Cruzain inh noDet 13µM
CC(=O)c1ccsc1-c1c(C)cc2oc(=O)cc(-c3ccccc3)c2c1C	Cruzain inh noDet 35µM
CCOc1ccc(-c2cc(CCCC(=O)NCCc3ccc(OC)c(OC)c3OC)no2)cc1	Cruzain inh noDet inconclusive
O=C(CSc1nc2ccccc2o1)N1c2ccccc2Sc2ccccc21	Cruzain inh noDet inconclusive
COc1ccc(COc2cc(-c3cccc(OC)c3)nc3ccc(NC(=O)c4ccc(Cl)cc4)cc23)cc1	Cruzain inh noDet 2.8µM
COc1ccccc1N(Cc1cc2cccc(C)c2[nH]c1=O)C(=O)c1cccc(Cl)c1	none
CCOC(=O)c1ccc2c(c1)nc(SCC(=O)c1cc3ccccc3o1)n2CC	none
Cc1ccc(N(Cc2cccs2)C(=O)COc2cccc(C)c2)cc1	none
COc1ccc(NS(=O)(=O)c2cccc(C(=O)N/N=C(\C)c3ccc(-n4ccnc4)cc3)c2)cc1	none
COc1ccc(C(=O)COC(=O)c2ccc(NC(=O)c3ccccc3)cc2)cc1	Cruzain inh noDet 12.6µM
CC(=O)Nc1ccc(Nc2ncnc3c2cnn3C)cc1	none
CCn1c(=N)c(C(=O)NC2CCCC2)cc2c(=O)n3ccccc3nc21	none
O=S(=O)(Cc1ccccc1)c1nnnn1C1CCCCC1	none
CCn1cc(/C=C2\SC(=O)N(CC(=O)Nc3ccc4c(c3)OCO4)C2=O)c2ccccc21	Cruzain inh noDet 3.16µM
CC(=O)c1ccc(NC(=O)C2CCC(CNS(=O)(=O)c3ccc(Br)s3)CC2)cc1 (configuration not stated)	none
COc1ccc2[nH]c(=O)c(CN(Cc3cccs3)S(=O)(=O)c3cccc4nsnc34)cc2c1	Cruzain inh noDet 32µM
Cn1cccc1C(=O)N1CCC[C@@]2(CCN(C(=O)Nc3cccc(C#N)c3)C2)C1	none
Cc1ccc(N(C(=O)Cn2nnc(-c3ccc(C)o3)n2)C(C(=O)NC2CCCC2)c2ccco2)cc1 (configuration not stated)	Cruzain inh noDet 25.1µM
CC1=N/C(=C/c2ccc([N+](=O)[O-])cc2)C(=O)N1c1ccc(Cl)cc1Cl	none
O=C(CSc1nc2ccccc2s1)Nc1ccc2c(c1)oc1ccccc12	Cruzain inh noDet 16µM
COC(=O)c1ccc2c(c1)c(I)c(-c1ccc(OC)cc1)n2C	Cruzain inh noDet inconclusive
COc1ccc(-n2nc3c(c2NC(=O)C24CC5CC(CC(C5)C2)C4)CS(=O)C3)cc1 (configuration not stated)	none
N#CC1=C2SCN(C3CCCCC3)CN2C(=O)CC1c1ccc(Br)cc1 (configuration not stated)	Cruzain inh Det inconclusive
COc1ccc(-c2noc(CSc3nc4ccccc4c(=O)n3-c3ccccc3)n2)cc1OC	none
O=C1CC(N2CCN(c3nc4ccccc4s3)CC2)C(=O)N1c1cccc(F)c1 (configuration not stated)	Cruzain inh noDet inconclusive
COC(=O)C1=C(C(C)=O)C(c2ccc(C(=O)OC)cc2)n2nnnc2N1 (configuration not stated)	none
Cc1cccc(OCc2nnc(SCC(=O)N3c4ccccc4Sc4ccc(Cl)cc43)o2)c1	Cruzain inh noDet 13µM
CCn1c(CNc2ccc(F)cc2)nnc1SCCN1CCCCC1	none
COc1ccc(NS(=O)(=O)c2cc(NC(=O)/C=C/c3cccs3)ccc2N2CCOCC2)cc1	Cruzain inh noDet inconclusive
COc1ccc(-c2nc(NC(=O)c3ccc(OCC(=O)Nc4ccc(F)cc4)c(OC)c3)sc2C)cc1	none
CCOC(=O)C(NC(=O)NC1CCCCC1)(c1ccccc1)C(F)(F)F (configuration not stated)	Cruzain inh noDet 3.2µM
CCc1ccc(S(=O)(=O)NCc2cccn2Cc2cccc(C)c2)cc1	none
Nc1cc(C(=O)OCC(=O)NC(c2ccccc2)c2ccccc2)ccc1Cl	Cruzain inh noDet 25µM
Cc1ccc2c(c1)-c1c(cnn1CC(=O)N1CCN(c3cc(Cl)ccc3C)CC1)CO2	none

Screens (PubChem BioAssay)
